Here are results for 6 molecules from PubChem BioAssay (NCI).

This is part of a sample that, as a whole, favours compounds with a hit. Of some 83,000 tested, about 20% had one in any assay.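 Activity criterion: percent growth below 10, measured after cells in 96-well plates were exposed to a single compound concentration for 48 hours.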 Unmarked numbers belong to inactive results. Active and inactive are the calls of the source.

What all share (assay): NCI-60 one-dose screen, 48 h (100 = growth as untreated, 0 = no growth, -100 = all killed)
Assay [1] has as its system SK-MEL-2 melanoma. The conditions noted are these: 10 µM unless noted.
Assay [2] relates to EKVX NSCLC. The conditions noted are these: 10 µM unless noted.
In assay [3] the test system is SN12C renal. The conditions noted are these: 10 µM unless noted.
The test system of assay [4] is UO-31 renal. As to conditions: 10 µM unless noted.
The test system of assay [5] is TK-10 renal. The conditions noted are these: 10 µM unless noted.
For assay [6], the system named is ACHN renal. As to conditions: 10 µM unless noted.
Assay [7] has as its system CAKI-1 renal. As to conditions: 10 µM unless noted.
Assay [8] concerns A498 renal. As to conditions: 10 µM unless noted.
Assay [9] relates to CCRF-CEM leukemia. The conditions noted are these: 10 µM unless noted.
Assay [10] relates to MOLT-4 leukemia. As to conditions: 10 µM unless noted.
Assay [11] deals with SR leukemia. The conditions noted are these: 10 µM unless noted.
In assay [12] the test system is RPMI-8226 leukemia. The conditions noted are these: 10 µM unless noted.
Assay [13] concerns OVCAR-8 ovarian. The conditions noted are these: 10 µM unless noted.
The subject of assay [14] is OVCAR-5 ovarian. The conditions noted are these: 10 µM unless noted.
Assay [15] concerns OVCAR-4 ovarian. As to conditions: 10 µM unless noted.
The subject of assay [16] is SK-OV-3 ovarian. As to conditions: 10 µM unless noted.
Assay [17] relates to OVCAR-3 ovarian. The conditions noted are these: 10 µM unless noted.
The subject of assay [18] is HS 578T breast. As to conditions: 10 µM.
The test system of assay [19] is NCI/ADR-RES ovarian. As to conditions: 10 µM unless noted.
For assay [20], the system named is IGROV1 ovarian. The conditions noted are these: 10 µM unless noted.

Turning to `C=C(C)[C@@H]1CC[C@]2(C)[C@H](CC=C3[C@@H]4C[C@](C)(C(=O)N5CCN(C)CC5)CC[C@]4(C)CC[C@]32C)[C@@]1(C)CCC#N`, the growth in assay [1] was 76.4%; in assay [2], 85.6%; in assay [3], 75.2%; in assay [4], 66.1%; in assay [5], 75.8%; in assay [6], 80.4%. For the same molecule, the growth in assay [7] was 63%; in assay [8], 97%; in assay [9], 34.1%; in assay [10], 32.1%; in [11] it was 39.4%; in [12] it was 32%. Besides, the growth in assay [13] was 74.7%; in [14], 88.2%; in assay [15], 62.9%; in [16] it was 63.3%; in [17], 55.3%; in assay [18], 81.4%. Moreover, the growth in [19] was 75.6%.
On to `O=C(O)C1[S][Sb]([CH](C(=O)O)[CH](C(=O)O)[Sb]2[S]C(C(=O)O)C(C(=O)O)[S]2)[S]C1C(=O)O` (stereo not drawn), for which the growth in assay [1] is 64.7%; in [2] it was 98%; in assay [3] it was 90.2%; in assay [4], 77.4%; in assay [5], 124%; in [6], 96.5%. In addition, the growth in assay [7] is 96.3%; in assay [8], 101%; in assay [9] it was 52.9%; in [10], 63.7%; in assay [11], 50.2%; in [12], 91.9%. Moreover, the growth is 96.2% in assay [13]; 118% in assay [14]; 103% in [16]; 87.8% in [20]; 95.7% in [17]; 101% in assay [18]. For the same molecule, the growth in [19] was 104%.
As to `CCCCN(CCCC)CCC(O)c1cc2ccc(C(F)(F)F)cc2c2cc(C(F)(F)F)ccc12` (stereo not drawn), the growth is 55% in assay [1]; 70% in [2]; 46.9% in [3]; 19.6% in assay [4]; 74.4% in [5]; 49.9% in assay [6]. Besides, the growth is 38.6% in assay [7]; 56.4% in [8]; 36.2% in assay [9]; 28.7% in assay [10]; -36.8% (active) in assay [11]; -9.02% (active) in assay [12]. Further, the growth in assay [13] was 48.6%; in assay [14] it was 74.9%; in assay [16], 74.2%; in [20] it was 40.3%; in assay [17] it was 30.2%; in [18] it was 58%. Also, the growth in assay [19] is 59.8%.
As to `Cc1cc(C#Cc2ccccc2)ccc1-n1c(/C=C/c2ccc(F)cc2)nc2ccccc2c1=O`, the growth was 71% in [1]; 46.5% in assay [2]; 73% in [3]; 36.2% in assay [4]; 94.4% in assay [5]; 78.6% in assay [6]. Besides, the growth in assay [7] is 55.2%; in [8], 94.1%; in assay [9] it was 74.3%; in assay [10], 44.7%; in [11], 64.8%; in assay [12] it was 25.6%. Besides, the growth is 90.6% in assay [13]; 106% in assay [14]; 57.6% in [15]; 95.2% in assay [20]; 93.3% in [18]; 83.3% in assay [19].
Consider `COc1c(B(O)O)cccc1-c1nc2ccc3[nH]ncc3c2c2c1CCCC2`, for which the growth is 33.7% in assay [1]; 23.6% in assay [2]; 23.7% in assay [3]; 0.387% (active) in [4]; 11.5% in [5]; 3.93% (active) in assay [6]. For the same molecule, the growth was 5.83% (active) in assay [7]; -16.4% (active) in assay [8]; 6.99% (active) in assay [9]; 11.5% in assay [10]; 13.9% in [11]; 7.44% (active) in [12]. Moreover, the growth in assay [13] is 17%; in assay [14], 29.5%; in assay [15] it was 74.2%; in assay [16], 6.76% (active); in assay [17], 19.3%; in assay [18], 14.6%. For the same molecule, the growth in assay [19] is 50.7%.
For `COc1ccc(Br)c2ccccc12`, the growth was 113% in [1]; 94% in [2]; 112% in [3]; 70.3% in assay [4]; 118% in [5]; 102% in assay [6]. Further, the growth in assay [7] is 95.3%; in assay [8], 135%; in [9], 103%; in assay [10] it was 91.6%; in assay [11], 96%; in assay [12], 105%. The growth in [13] is 99.7%; in assay [14] it was 110%; in assay [15], 117%; in [16], 115%; in assay [17], 112%; in assay [18] it was 112%. Further, the growth in [19] was 118%.
